Among the data in PubChem BioAssay (NCATS) are Potency values, retold here.

Test [1] in a line: Quantitative High-Throughput drug screen in 47 multiple myeloma cell lines against the NCATS MIPE library collection: KMS12PE_JCRB cell viability assay (AID 1918972). Note: nearly all actives have a fitted effect of over 30% in size. In a few lines:
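CellTiter-Glo ATP luminescence gave viability after 48 h compound treatment at 37C of 500 multiple myeloma cells per well. Normalisation used DMSO-only wells as 100% and media-only wells as 0% viability; primary qHTS of approved and investigational drugs.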

Test [2] is described as follows: Quantitative High-Throughput drug screen in 47 multiple myeloma cell lines against the NCATS MIPE library collection: KMS20_JCRB cell viability assay (AID 1918973). Note: nearly all actives have a fitted effect of over 45% in size. In outline:
(§1)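 qHTS of the MIPE 4.0 collection: 500 myeloma cells/well, 48 h drug exposure at 37C in 5% CO2, then CellTiter-Glo for 5 min at room temperature before luminescence reading.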

The nature of test [3]: Quantitative High-Throughput drug screen in 47 multiple myeloma cell lines against the NCATS MIPE library collection: MMM1_PLB cell viability assay (AID 1918976). Note: nearly all actives have a fitted effect of over 35% in size. In outline: (§2)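 ATP-based CellTiter-Glo luminescence after 48 h drug exposure (37 °C, 5% CO2) of 500 myeloma cells per well. DMSO-only wells set 100% viability, media-only wells 0%; MIPE 4.0 library added by pin tool.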

A short description of test [4]: Quantitative High-Throughput drug screen in 47 multiple myeloma cell lines against the NCATS MIPE library collection: NCIH929_DSMZ cell viability assay (AID 1918978). Note: nearly all actives have a fitted effect of over 35% in size. In a few lines: as §2
Test [5] is described as follows: Quantitative High-Throughput drug screen in 47 multiple myeloma cell lines against the NCATS MIPE library collection: MM1S_ATCC cell viability assay (AID 1918980). Note: nearly all actives have a fitted effect of over 45% in size. In outline:
as §2

A short description of test [6]: Quantitative High-Throughput drug screen in 47 multiple myeloma cell lines against the NCATS MIPE library collection: MM1R_ATCC cell viability assay (AID 1918981). Note: nearly all actives have a fitted effect of over 35% in size. In a few lines:
as §2

Test [7] can be described thus: Quantitative High-Throughput drug screen in 47 multiple myeloma cell lines against the NCATS MIPE library collection: KMS21BM_JCRB cell viability assay (AID 1918974). As to conditions: ATP luminescence, 48 h; viability: at 45.8 µM (top of the series). In outline:
as §1

Test [8] can be described thus: Quantitative High-Throughput drug screen in 47 multiple myeloma cell lines against the NCATS MIPE library collection: KMS26_JCRB cell viability assay (AID 1918975). Note: nearly all actives have a fitted effect of over 45% in size. In outline:
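Steps: seed 500 cells per well; pin-transfer MIPE 4.0 library; incubate 48 h at 37C, 5% CO2, humidified; add CellTiter-Glo, 5 min room temperature; read luminescence.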

Test [9] is described as follows: Quantitative High-Throughput drug screen in 47 multiple myeloma cell lines against the NCATS MIPE library collection: OCIMY1_PLB cell viability assay (AID 1918979). Note: nearly all actives have a fitted effect of over 35% in size. In a few lines:
as §2

Test [10] in a line: Quantitative High-Throughput drug screen in 47 multiple myeloma cell lines against the NCATS MIPE library collection: MOLP8_DSMZ cell viability assay (AID 1918977). Note: nearly all actives have a fitted effect of over 45% in size. In a few lines: as §2

Records with an inconclusive call do not appear. Active and inactive are the calls of the source. Calls come from the whole dose curve; as a rule, active = well fitted curve in the direction sought with a large enough effect; inconclusive = small, poorly fitted or top-dose-only effect, or another doubt; inactive = no such curve, though single readings can be large; an effect the other way counts as inactive or inconclusive.
Potency is the fitted concentration of half-maximal effect.

With `C[C@@]1(C(=O)Nc2ccc(F)nc2)CCCN1c1nc(Nc2cc(C3CC3)[nH]n2)c2cccn2n1`, the Potency is 0.166 µM (active) in [1]; 0.0743 µM (active) in test [2]; 0.0209 µM (active) in test [3]; 0.0235 µM (active) in test [4]; 0.0469 µM (active) in [5]; 0.0166 µM (active) in test [6].

For `CCOc1ccccc1N=Nc1c(C)[nH]n(-c2nc(-c3ccccc3)cs2)c1=O`, the Potency in test [1] is 18.7 µM (active); in [8], 4.18 µM (active); in [3], 8.33 µM (active); in test [4], 0.264 µM (active); in [9] it was 7.43 µM (active); in test [5] it was 13.2 µM (active). Moreover, the Potency in test [6] was 3.32 µM (active). The Potency result in [7] is “inactive”.

For the compound `COc1ccc(C=CC(=O)Nc2ccccc2C(=O)O)cc1OC`, the Potency entry in test [1], in test [10] and in [4] was “inactive” throughout. Further, the Potency in test [2] and in test [5] was 11.8 µM (active) each time.

In the case of `CCOC(=O)[C@H]1O[C@H]1C(=O)N[C@@H](CC(C)C)C(=O)NCCC(C)C`, the Potency entry in test [1], in test [2], in test [10], in [4], in test [9] and in [6] was “inactive” each time.

With `O=C1CN2Cc3c(ccc(Cl)c3Cl)N=C2N1`, the Potency result in [1] and in test [2] was “inactive” in each case. The figures for the Potency in test [3] and in test [5] were 23.5 µM (active) and 18.7 µM (active), respectively.

With `O=c1cc(-c2ccc(O)c(O)c2)oc2cc(O)cc(O)c12`, the Potency entry in [1], in [8] and in [6] was “inactive” throughout. For the same compound, the Potency in test [7] is 2.09 µM (active).

For the compound `CNC(=O)[C@H](CC1=CN=C2C=CCC=C12)NC(=O)[C@@H](CC(=O)NO)CC(C)C`, the Potency is 0.105 µM (active) in test [1], 0.105 µM (active) in test [7] and 3.32 µM (active) in test [5]. Besides, the Potency result in test [8] and in test [9] was “inactive” each time.

Take `CNC(=O)c1cc(COc2nnc(Nc3ccc(Cl)cc3)c3ccoc23)ccn1`: the Potency was 6.62 µM (active) in test [1] and 23.5 µM (active) in test [9]. In addition, the Potency result in [2] and in test [5] was “inactive” each time.

Consider `COc1cc(N2CCN(C)CC2)ccc1Nc1nc(N)c(C(=O)c2c(Cl)cccc2Cl)s1`, for which the Potency in [1] is 23.5 µM (active); in test [7], 10.5 µM (active); in test [8], 4.18 µM (active); in test [3], 8.33 µM (active); in test [5], 20.9 µM (active). Further, the Potency result in [4] is “inactive”.

Turning to `CC[C@H](C=C[C@@H](C)[C@H]1CC[C@H]2[C@@H]3CC=C4C[C@@H](O)CC[C@]4(C)[C@@H]3CC[C@]12C)C(C)C`, the Potency result in test [1], in [2], in [5] and in test [6] was “inactive” in each case.

As to `N#CC1(c2cccc(C(=O)Nc3cc(Oc4ccc5nc(NC(=O)C6CC6)sc5n4)ccc3F)c2Cl)CC1`, the Potency in [1] was 2.09 µM (active); in test [2], 0.469 µM (active); in [6], 14.8 µM (active).

`CC1CCN(c2cc(N3CCN(C)CC3)ccc2NC(=O)c2cc(C#N)c[nH]2)CC1`: the Potency entry in test [1], in test [2] and in test [4] was “inactive” throughout. The Potency in [3] was 23.5 µM (active); in test [6] it was 20.9 µM (active).

Turning to `OC1CCC(Nc2ncc3nc(Nc4c(F)cc(F)cc4F)n([C@@H]4CCOC4)c3n2)CC1` (stereo partly specified), the Potency is 18.7 µM (active) in test [1]; 4.69 µM (active) in [7]; 11.8 µM (active) in test [10]; 11.8 µM (active) in [5]; 10.5 µM (active) in test [6]. Moreover, the Potency result in test [8] is “inactive”.

Turning to `Cc1cc(CS(=O)(=O)c2ccccc2)cc(OCc2ccc(CN3CCC[C@H]3CO)cc2)c1`, the Potency in test [1] is 16.6 µM (active); in [7] it was 1.18 µM (active); in [8] it was 5.26 µM (active); in [3] it was 13.2 µM (active); in test [5], 4.69 µM (active). Besides, the Potency entry in test [4] and in test [9] was “inactive” each time.

For `CCCCCCCCCCCCCC(=O)N[C@H](CO)[C@H](O)c1ccc([N+](=O)[O-])cc1`, the Potency is 8.33 µM (active) in test [1], 23.5 µM (active) in [2], 23.5 µM (active) in [4] and 18.7 µM (active) in test [6]. For the same compound, the Potency entry in test [9] was “inactive”.

In the case of `C=CC[N+]1([C@H]2C[C@H]3[C@@H]4CC[C@H]5C[C@H](O)[C@@H](N6CCOCC6)C[C@]5(C)[C@@H]4CC[C@]3(C)[C@H]2OC(C)=O)CCCC1`, the Potency result in test [1], in test [2], in test [9] and in [6] was “inactive” in each case. For the same compound, in test [5], the Potency is 18.7 µM (active).

As for `Nc1ccn([C@@H]2O[C@H](CO)[C@@H](O)[C@H]2O)c(=O)n1`, the Potency result in test [1], in [8] and in test [10] was “inactive” throughout. The Potency in test [6] was 0.0526 µM (active).

In the case of `CCCCC(C=O)NC(=O)C(CC(C)C)NC(=O)OCc1ccccc1` (stereo unspecified), the Potency result in test [1] and in test [9] was “inactive” each time. Further, the Potency in test [3] is 6.62 µM (active); in test [4], 20.9 µM (active).

For the compound `Cc1cn([C@@H]2C[C@@H](O)[C@H](CO)O2)c(=O)[nH]c1=O`, the Potency result in test [1], in test [8], in test [10], in [4], in test [9] and in test [5] was “inactive” in each case. In [6], the Potency entry was “inactive”.

For the compound `CC(C)c1onc(-c2c(Cl)cccc2Cl)c1COc1ccc(C=Cc2cccc(C(=O)O)c2)c(Cl)c1`, the Potency entry in test [1], in test [10], in test [4] and in test [9] was “inactive” in each case. Further, the figures for the Potency in [3], in [5] and in test [6] were 20.9 µM (active), 18.7 µM (active) and 0.148 µM (active), respectively.

Turning to `Cc1ccc(S(=O)(=O)Nc2nc3ccccc3nc2Nc2ccc3nsnc3c2)cc1`, the Potency in [1] was 0.407 µM (active); in test [3] it was 3.63 µM (active); in [10], 6.45 µM (active); in test [4], 7.24 µM (active); in test [5] it was 0.575 µM (active).

Regarding `O=C1C(CCC(O)c2ccc(F)cc2)C(c2ccc(O)cc2)N1c1ccc(F)cc1` (stereo unspecified), the Potency in test [1] is 20.9 µM (active). The Potency entry in test [8], in [10], in [4], in test [9] and in test [6] was “inactive” throughout.

As for `CC(NCCc1ccc(O)cc1)C(O)c1ccc(O)cc1` (stereo unspecified), the Potency result in test [1], in [10], in test [4] and in [9] was “inactive” each time. Also, the Potency is 14.8 µM (active) in test [3], 5.9 µM (active) in test [5] and 4.18 µM (active) in test [6].

As for `COc1cc([C@H]2Oc3cc([C@H]4Oc5cc(O)cc(O)c5C(=O)[C@H]4O)ccc3O[C@H]2CO)ccc1O`, in test [1], the Potency result was “inactive”. For the same compound, the Potency in test [8] was 16.6 µM (active); in test [3] it was 7.43 µM (active); in test [9] it was 20.9 µM (active); in test [5], 9.35 µM (active); in test [6], 23.5 µM (active).

Consider `O=c1[nH]c(=O)n([C@H]2C[C@@H](O)[C@@H](CO)O2)cc1I`, for which the Potency is 1.48 µM (active) in [1] and 6.62 µM (active) in test [6]. In addition, the Potency result in test [8], in test [4] and in test [9] was “inactive” throughout.

For `CN(C)c1nc(Cc2ccc(NC(=O)c3ccc(C(F)(F)F)cc3)cc2)nc(N(C)C)c1CC(=O)O`, the Potency result in test [1], in [8] and in test [4] was “inactive” throughout. Also, the Potency is 2.96 µM (active) in test [5] and 9.35 µM (active) in [6].

Turning to `CN1C(=O)C[C@H](C(=O)N[C@@H](Cc2cnc[nH]2)C(=O)N2CCC[C@@H]2C(N)=O)NC1=O`, the Potency entry in test [1] was “inactive”. Further, the Potency in test [3] was 4.69 µM (active).
